Values joined by “and” are separate entries in the source; they are usually repeats but may differ in a detail not shown here. Equal values may be shown once. Results filed as inconclusive are left out. A structure can be active in one record and inactive in another. Active and inactive are the calls of the source. How the source made its calls, unless noted: active means hit-call score of the fitted dose curve at least 0.9, where 1 is the maximum; inactive means score below 0.9.
What was measured:
[1] = read-out: solute carrier (SLCO1B1), SLCO1B1 (gene 10599); assay: LTEA_HepaRG_SLCO1B1: Life Technologies and Expression Analysis (LTEA) Assay for solute carrier (SLCO1B1) using HepaRG (AID 2283530); conditions: mRNA level, 48 h; actives raise or lower the signal
How it was run: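 Differentiated human HepaRG cells were exposed for 48 h in serum-free induction medium to eight half-log concentrations, top 100 uM, in 0.5% DMSO. SLCO1B1 mRNA was measured by qRT-PCR, normalized to ACTB, GAPDH and POLR2A, and fitted bidirectionally against DMSO.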

[2] = read-out: Transforming Growth Factor (TGFA), TGFA (gene 7039); assay: LTEA_HepaRG_TGFA: Life Technologies and Expression Analysis (LTEA) Assay for Transforming Growth Factor (TGFA) using HepaRG (AID 2283532); conditions: mRNA level, 48 h; actives raise or lower the signal
How it was run: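 Differentiated HepaRG cells exposed 48 hours in serum-free induction medium, 0.5% DMSO vehicle, 8-point half-log series from 100 uM, in duplicate. TGFA mRNA by TaqMan qRT-PCR, normalised to ACTB, GAPDH, POLR2A; bidirectional fit versus DMSO.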

[3] = read-out: Transforming Growth Factor (TGFB1), TGFB1 (gene 7040); assay: LTEA_HepaRG_TGFB1: Life Technologies and Expression Analysis (LTEA) Assay for Transforming Growth Factor (TGFB1) Transporter using HepaRG (AID 2283533); conditions: mRNA level, 48 h; actives raise or lower the signal
How it was run: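 Differentiated HepaRG cells exposed 48 hr in serum-free induction medium to eight half-log concentrations up to 100 uM (0.5% DMSO), duplicate; TGFB1 mRNA by TaqMan qRT-PCR normalised to ACTB, GAPDH, POLR2A; bidirectional fit against DMSO.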

TIMP1, TIMP1 (gene 7076) = assay: LTEA_HepaRG_TIMP1: Life Technologies and Expression Analysis (LTEA) Assay for TIMP1 using HepaRG (AID 2283534); conditions: mRNA level, 48 h; actives raise or lower the signal;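 further: TaqMan qRT-PCR signal normalized to ACTB GAPDH and POLR2A housekeeping genes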
How it was run: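 Differentiated HepaRG cells exposed 48 h in serum-free induction medium, duplicates, eight half-log concentrations from 100 uM in 0.5% DMSO. TIMP1 mRNA by qRT-PCR normalized to ACTB, GAPDH, POLR2A; bidirectional fitting against DMSO.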

[4] = read-out: Tumor necrosis factor receptor 1 (TNFRSF1A), TNFRSF1A (gene 7132); assay: LTEA_HepaRG_TNFRSF1A: Life Technologies and Expression Analysis (LTEA) Assay for Tumor necrosis factor receptor 1 (TNFRSF1A) using HepaRG (AID 2283535); conditions: mRNA level, 48 h; actives raise or lower the signal
How it was run: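 Differentiated HepaRG cells in serum-free induction medium, exposed 48 h in duplicate to 8 half-log concentrations up to 100 uM in 0.5% DMSO. TNFRSF1A mRNA by Fluidigm TaqMan qRT-PCR, normalized to ACTB, GAPDH, POLR2A; bidirectional fit.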

[5] = read-out: Thyroid Hormone Responsive (THRSP), THRSP (gene 7069); assay: LTEA_HepaRG_THRSP: Life Technologies and Expression Analysis (LTEA) Assay for Thyroid Hormone Responsive (THRSP) using HepaRG (AID 2283536); conditions: mRNA level, 48 h; actives raise or lower the signal
How it was run: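 Differentiated HepaRG cells treated 48 h in serum-free induction medium with 8 half-log concentrations up to 100 uM (0.5% DMSO), duplicates. THRSP mRNA by TaqMan qRT-PCR normalised to ACTB, GAPDH, POLR2A; bidirectional fit versus DMSO.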

[6] = read-out: Cellular tumor antigen p53 (Homo sapiens) (UniProt P04637); assay: LTEA_HepaRG_TP53: Life Technologies and Expression Analysis (LTEA) Assay for Tumor Protein P53 (TP53) using HepaRG (AID 2283537); conditions: mRNA level, 48 h; actives raise or lower the signal
How it was run: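 Gain or loss of TP53 mRNA signal is scored relative to 0.5% DMSO after 48 h chemical treatment of HepaRG liver cells, tested in duplicate at eight half-log concentrations up to 100 uM.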

[7] = read-out: UDP glucuronosyltransferase (UGT1A1), UGT1A1 (gene 54658); assay: LTEA_HepaRG_UGT1A1: Life Technologies and Expression Analysis (LTEA) Assay for UDP glucuronosyltransferase (UGT1A1) using HepaRG (AID 2283538); conditions: mRNA level, 48 h; actives raise or lower the signal
How it was run: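 Human liver HepaRG cultures receive test chemical for 48 h, up to 100 uM in 0.5% DMSO, with phenobarbital induction controls. UGT1A1 mRNA is measured by qRT-PCR and normalized to ACTB, GAPDH and POLR2A.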

[8] = read-out: UDP glucuronosyltransferase (UGT1A6), UGT1A6 (gene 54578); assay: LTEA_HepaRG_UGT1A6: Life Technologies and Expression Analysis (LTEA) Assay for UDP glucuronosyltransferase (UGT1A6) using HepaRG (AID 2283539); conditions: mRNA level, 48 h; actives raise or lower the signal
How it was run: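 Differentiated HepaRG cells, ~100,000/well, were exposed for 48 h in serum-free induction medium with 0.5% DMSO to 8-point half-log series topping at 100 uM, in duplicate. mRNA measured by Fluidigm TaqMan qRT-PCR, normalized to ACTB, GAPDH and POLR2A.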

[9] = read-out: X-box binding protein 1 (XBP1), XBP1 (gene 7494); assay: LTEA_HepaRG_XBP1: Life Technologies and Expression Analysis (LTEA) Assay for X-box binding protein 1 (XBP1) using HepaRG (AID 2283540); conditions: mRNA level, 48 h; actives raise or lower the signal
How it was run: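 Differentiated human HepaRG cells in serum-free induction medium exposed 48 h in duplicate to eight half-log concentrations up to 100 uM in 0.5% DMSO. XBP1 mRNA measured by Fluidigm TaqMan qRT-PCR, normalized to ACTB, GAPDH, POLR2A; bidirectional fitting against DMSO.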

[10] = LTEA_HepaRG_LDH_cytotoxicity: Cytotoxicity Assessment in the Life Technologies and Expression Analysis (LTEA) Assay (AID 2283563; active means hit-call score of the fitted dose curve at least 0.9, where 1 is the maximum;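 on AC50: LDH activity released into spent culture medium as a marker of cell death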)
How it was run: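 Differentiated HepaRG cells in serum-free induction medium, exposed 48 h in duplicate to 8 half-log concentrations up to 100 uM in 0.5% DMSO. Cytotoxicity from LDH measured in spent medium, fit relative to DMSO.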

[11] = ATG_XTT_Cytotoxicity: Cytotoxicity Assessment in the Attagene TRANS-FACTORIAL HepG2 Assay (AID 2283584; active means hit-call score of the fitted dose curve at least 0.9, where 1 is the maximum)
How it was run: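 HepG2 cells transiently transfected with GAL4-UAS multiple reporter units, dosed 24 h; cytotoxicity read by XTT as loss of signal versus DMSO baseline.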

[12] = TOX21_p53_BLA_p2_viability: Viability Assessment in the Tox21 HCT-116 p53 Agonism Beta-lactamase Assay, Phase 2 (AID 2283591; active means hit-call score of the fitted dose curve at least 0.9, where 1 is the maximum;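 further: compound exposure lasted 16 h at 37 °C; actives lower the ATP signal meaning cytotoxicity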)
How it was run: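 HCT116 p53-bla cells, 4000/well, dosed after 5 h plating (217-fold dilution of DMSO stocks) and incubated 16 h at 37C. Viability taken as cellular ATP by CellTiter-Glo luminescence after 30 min RT; signal loss marks cytotoxicity.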

[13] = target: Cellular tumor antigen p53 (Homo sapiens) (UniProt P04637); assay: TOX21_p53_BLA_p2_ratio: Tox21 HCT-116 p53 Agonism Beta-lactamase Assay, Ratio, Phase 2 (AID 2283592; active means hit-call score of the fitted dose curve at least 0.9, where 1 is the maximum)
Sequence of Cellular tumor antigen p53 (Homo sapiens) (P04637 whole entry, looked up): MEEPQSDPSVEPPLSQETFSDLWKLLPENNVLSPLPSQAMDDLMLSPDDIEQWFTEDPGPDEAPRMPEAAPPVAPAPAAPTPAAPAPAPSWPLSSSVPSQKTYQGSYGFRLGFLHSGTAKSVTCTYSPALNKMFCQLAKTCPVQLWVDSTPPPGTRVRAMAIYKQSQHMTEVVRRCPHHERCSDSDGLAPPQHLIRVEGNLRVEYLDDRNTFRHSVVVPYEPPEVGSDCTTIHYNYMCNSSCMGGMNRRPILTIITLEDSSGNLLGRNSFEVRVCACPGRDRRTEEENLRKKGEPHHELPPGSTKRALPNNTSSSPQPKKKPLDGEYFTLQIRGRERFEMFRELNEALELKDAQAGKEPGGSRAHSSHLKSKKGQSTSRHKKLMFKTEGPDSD
How it was run: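 HCT-116 cells with p53-responsive beta-lactamase reporter, 4000 cells/well, preincubated 5 h, then compound in DMSO (217-fold dilution) for 16 h at 37C. CCF4-AM substrate 2 h at room temperature; 460/530 nm emission ratio fitted upward versus DMSO.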

[14] = TOX21_p53_BLA_p3_viability: Viability Assessment in the Tox21 HCT-116 p53 Agonism Beta-lactamase Assay, Phase 3 (AID 2283593; active means hit-call score of the fitted dose curve at least 0.9, where 1 is the maximum;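 further: cells exposed to compound for 16 h before reading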)
How it was run: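 HCT116 cells, 4000/well, dosed 5 h after plating by pin transfer (217-fold dilution from DMSO stock) and incubated 16 h at 37C, 5% CO2. Viability read as ATP luminescence with CellTiter-Glo after 30 min at room temperature.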

[15] = TOX21_p53_BLA_p4_viability: Viability Assessment in the Tox21 HCT-116 p53 Agonism Beta-lactamase Assay, Phase 4 (AID 2283597; active means hit-call score of the fitted dose curve at least 0.9, where 1 is the maximum;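 further: hits lower the luminescence signal meaning cytotoxicity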)
How it was run: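 HCT-116 p53-bla cells, 4000/well, dosed after 5 h attachment and incubated 16 h at 37 °C, 5% CO2. Viability from CellTiter-Glo ATP luminescence after 30 min at room temperature, taken after the beta-lactamase read; loss of signal indicates cytotoxicity.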

[16] = TOX21_p53_BLA_p5_viability: Viability Assessment in the Tox21 HCT-116 p53 Agonism Beta-lactamase Assay, Phase 5 (AID 2283600; active means hit-call score of the fitted dose curve at least 0.9, where 1 is the maximum)
How it was run: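 HCT-116 p53 beta-lactamase reporter cells, 4000/well, were exposed to compound (pin transfer, 217-fold dilution) for 16 hours at 37C. Cellular ATP was read by CellTiter-Glo luminescence after 30 min at room temperature.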

[17] = target: Cellular tumor antigen p53 (Homo sapiens) (UniProt P04637); assay: TOX21_p53_BLA_p4_ratio: Tox21 HCT-116 p53 Agonism Beta-lactamase Assay, Ratio, Phase 4 (AID 2283601; active means hit-call score of the fitted dose curve at least 0.9, where 1 is the maximum)
How it was run: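 HCT-116 p53 beta-lactamase reporter cells (4000/well) preincubated 5 h, then compound (217-fold dilution of DMSO stock) for 16 h at 37C. CCF4-AM substrate added 2 h at room temperature; 460/530 nm emission ratio fitted upward versus DMSO.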

[18] = read-out: sulfotransferase 2A1 (SULT2A1), SULT2A1 (gene 6822); assay: LTEA_HepaRG_SULT2A1: Life Technologies and Expression Analysis (LTEA) Assay for sulfotransferase 2A1 (SULT2A1) using HepaRG (AID 2283531); conditions: mRNA level, 48 h; actives raise or lower the signal
How it was run: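 HepaRG human liver cells, 48 h exposure in serum-free induction medium to 8 half-log concentrations topping at 100 µM (0.5% DMSO), duplicate wells. SULT2A1 mRNA measured by TaqMan qRT-PCR, normalized to ACTB/GAPDH/POLR2A; bidirectional fit against DMSO.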

[19] = target: Cellular tumor antigen p53 (Homo sapiens) (UniProt P04637); assay: TOX21_p53_BLA_p3_ratio: Tox21 HCT-116 p53 Agonism Beta-lactamase Assay, Ratio, Phase 3 (AID 2283596; active means hit-call score of the fitted dose curve at least 0.9, where 1 is the maximum)
How it was run: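 HCT116 p53-bla cells (4000/well) given compound in DMSO (217-fold dilution) after 5 h, incubated 16 h at 37C. CCF4-AM substrate 2 h at room temperature; 460/530 nm emission ratio, gain fitted against DMSO.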

Measured: AC50

CC1(C)C(C=C(Cl)Cl)C1C(=O)OC(C#N)c1ccc(F)c(Oc2ccccc2)c1 (configuration not stated)
active: [7] 10.2 µM
not listed: [18] | [19]
inactive: all other assays above

CCOC1Oc2ccc(OS(C)(=O)=O)cc2C1(C)C (configuration not stated)
inactive: [3] | TIMP1, TIMP1 (gene 7076) | [4] | [9]
active: [1] 73.6 µM | [18] 83.5 µM | [2] 90.8 µM | [5] 89.3 µM | [7] 11.8 µM | [8] 85.4 µM | [10] 83.8 µM

CC(C)(C)C(O)C(Oc1ccc(Cl)cc1)n1cncn1 (configuration not stated)
inactive: [1] | [2] | [3] | TIMP1, TIMP1 (gene 7076) | [4] | [6] | [8] | [9] | [10] | [11] | [12] | [13] | [14] | [19] | [15] | [16] | [17]
active: [5] 35.3 µM and 36 µM and 27.9 µM | [6] 0.354 µM | [7] 3.12 µM and 2.49 µM and 3.05 µM | [8] 0.381 µM

CN1CSC(=S)N(C)C1
not listed: [11] | [18]
inactive: all other assays above

O=C(O)CCCOc1ccc(Cl)cc1Cl
active: [7] 34.5 µM
not listed: [18]
inactive: all other assays above
